# Screening results from PubChem.
# Cruzain inh noDet = qHTS Assay for Promiscuous and Specific Inhibitors of Cruzain (without detergent); Potency, µM, without a hit: max response, negative = inhibition, actives largely listed as inhibitors; Cruzipain (Trypanosoma cruzi), P25779; AID 1476, 2009; actives 2.3% (n = 200,000); purified cruzain, Z-FR-AMC fluorescence, no detergent;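 further: plate controls were enzyme without inhibitor for no effect and buffer without enzyme for full effect; nearly all actives have a fitted effect of over 40% in size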
# Target sequence (P25779 123-467 limits assumed): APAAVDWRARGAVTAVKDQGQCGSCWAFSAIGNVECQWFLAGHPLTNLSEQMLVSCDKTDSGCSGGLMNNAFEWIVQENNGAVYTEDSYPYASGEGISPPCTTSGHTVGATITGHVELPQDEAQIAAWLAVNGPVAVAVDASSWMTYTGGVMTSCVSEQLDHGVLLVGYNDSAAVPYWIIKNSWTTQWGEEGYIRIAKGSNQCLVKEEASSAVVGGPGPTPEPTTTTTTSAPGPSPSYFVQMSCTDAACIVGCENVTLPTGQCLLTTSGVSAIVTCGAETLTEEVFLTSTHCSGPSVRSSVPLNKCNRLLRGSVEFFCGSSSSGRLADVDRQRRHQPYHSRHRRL
#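 Detergent-free condition (0.00005% Triton X-100) in acetate buffer pH 5.5 with DTT. 1.5 nM enzyme and compound were pre-mixed 15 min, then 2 uM Z-FR-AMC substrate added; reaction progress from fluorescence change between first and third reads (60 s).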
# Cruzain inh Det = qHTS Assay for Promiscuous and Specific Inhibitors of Cruzain (with detergent) | Cruzipain (Trypanosoma cruzi), P25779 | purified cruzain, Z-FR-AMC fluorescence, 0.01% Triton | Potency, µM, inactives show max response, negative = inhibition, usual class: inhibitors | actives 0.43% (n = 200,000);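 further: plate controls were neutral wells for no effect and buffer without enzyme for full effect; nearly all actives have a fitted effect of over 40% in size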
#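 15 min RT preincubation of 1.5 nM cruzain with compound, then 2 uM Z-FR-AMC added; kinetic AMC fluorescence, 60 s delta. Triton X-100 0.01%, pH 5.5.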
# Papain counter = qHTS Assay for Inhibitors of Papain: Counterscreen for Cruzain Assay. Potency, µM, for the others: max response, negative = inhibition, actives largely listed as inhibitors. actives 41% (n = 410). shares compounds with Cruzain inh Det. purified papain, Z-FR-AMC fluorescence cleavage;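 further: 0% = no-compound wells and -100% = no-enzyme wells; nearly all actives have a fitted effect of over 35% in size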
# Numbers without * were called inactive; ? = inconclusive; . = not tested or not shown. Hits are enriched below; roughly 2.5% of the tested compounds scored in any of these assays. The call rests on the fitted dose curve; in most records, active means well fitted curve in the direction sought with a large enough effect; inconclusive means small, poorly fitted or top-dose-only effect, or another doubt; inactive means no such curve, though single readings can be large; an effect the other way counts as inactive or inconclusive. Potency means the concentration at half of the fitted maximal effect.
SMILES,Cruzain inh noDet,Cruzain inh Det,Papain counter
CCOC(=O)c1cc2c(=O)n3ccccc3nc2n(Cc2ccco2)c1=NC(=O)c1cccnc1,-4%,16µM*,-58%
CC(C)(N=NC(C)(C)C1=NCCN1)C1=NCCN1,-2%,2%,.
Cc1ccc2[nH]c(=O)c(CN(Cc3ccco3)Cc3nnnn3Cc3ccccc3)cc2c1,.,.,-18%
CCCC1=Nc2cc(C(=O)NCCc3ccc(OCC)cc3)ccc2Sc2ccccc21,?,-2%,.
COc1ccc(/C=C\C(=O)Nc2ccccc2C(=O)O)cc1OC,0%,-9%,.
CC(C)OC(=O)c1c(N)n(Cc2ccco2)c2nc3ccccc3nc12,13µM*,11µM*,-2%
COc1ccc(/C=N/Nc2ccc([N+](=O)[O-])cc2)cc1Cn1cc([N+](=O)[O-])cn1,20µM*,-2%,.
CC1CCCN(c2ccc(C(=O)OCn3nnc4ccccc4c3=O)cc2[N+](=O)[O-])C1 (configuration not stated),?,-3%,.
COC(=O)NNC(=O)CCCOc1ccc(Cl)cc1Cl,4%,1%,.
COc1ccc(-c2nnc(NC(=O)c3ccc(S(=O)(=O)N4CCCc5ccccc54)cc3)o2)cc1,-23%,-1%,-4%
CC(C)NC(=O)c1cc2cc([N+](=O)[O-])ccc2s1,9%,2%,.
COc1nc(C#N)nc(N2CCCCC2)n1,.,.,2.2µM*
CCOc1ccc(C(=O)NCCS(=O)(=O)N2CCN(c3cccc(Cl)c3)CC2)cc1,-2%,-2%,.
COC(=O)[C@@H]1CC2=CC(=O)CC[C@]2(C)[C@@]23O[C@@H]2C[C@@]2(C)[C@H](CC[C@@]24CCC(=O)O4)[C@@H]13,-5%,3%,.
Cc1ccc(C)c(NC(=O)c2cnc3sc(N4CCOCC4)nn3c2=O)c1,7%,-1%,.
CCCCC/C=C\C/C=C\C/C=C\C/C=C\CCCCCC(N)=O,-18%,4%,.
O=C(NC1c2ccccc2-c2ccccc21)c1ccco1,0%,-1%,.
O=C(COc1ccc(F)cc1)Nc1ccc(S(=O)(=O)N(Cc2ccccc2)c2ccccc2)cc1,-24%,2%,.
O=C(NCCOc1ccccc1)c1cc(C(=O)NCCOc2ccccc2)cc([N+](=O)[O-])c1,-2%,-5%,.
Cc1ccccc1NC(=O)Cn1c(=O)oc2cc(Br)ccc21,16%,-3%,.
CS(=O)(=O)c1ccc(/C=N\NC(N)=S)cc1,-13%,-8%,.
CN(CC(=O)O)Cc1c[nH]c2ccccc12,11%,3%,.
CCc1ccccc1NC(=O)c1cn(C)c(=O)c2ccccc12,-13%,-3%,.
CC(=O)C1=C(C)NC(SCC(=O)c2ccc(Cl)cc2)=C(C#N)C1c1ccco1 (configuration not stated),-30%,-9%,.
O=C(NCCc1nc2ccccc2[nH]1)c1cc([N+](=O)[O-])cc([N+](=O)[O-])c1,-4%,3.5µM*,5%
SMILES,Cruzain inh noDet,Cruzain inh Det,Papain counter
Cc1ccccc1-n1c(C)cc(/C=C2/C(=N)N3C(c4ccccc4)=CSC3=NC2=O)c1C,3.2µM*,-1%,13%
Cn1cc(C(=O)O)c(=O)c2cc(S(=O)(=O)N3CCCCC3)ccc21,16%,2%,.
COc1ccc(Nc2nc(C#N)nc(NC3CCCC3)n2)cc1,.,.,0.56µM*
O=[N+]([O-])c1cc(C(F)(F)F)ccc1-n1nnc2ccccc21,6%,-5%,.
CN(C)c1ccc(C(CNC(=O)c2c(F)cccc2Cl)N2CCOCC2)cc1 (configuration not stated),5%,-4%,.
Cc1oc(=O)c(NC(=O)c2cccc(Cl)c2)cc1C(=O)c1ccccc1,0.63µM*,1.3µM*,-5%
COc1ccc(Nc2cc(C(=O)NCc3cccs3)c3ccccc3n2)cc1,?,1%,.
CCCCN(C)CC(O)Cn1cc(/C=C/C(=O)c2ccc(OC)c(OC)c2)c2ccccc21 (configuration not stated),-10%,-15%,.
C[C@H](NCCN(C)C)[C@@H]1CCC2C3CCc4cc(O)ccc4[C@H]3CCC21C (some centres not stated),1%,8%,.
COc1ccc(NC(=O)c2c(NCc3ccc(N(C)C)cc3)sc3c2CCC3)cc1,-12%,-6%,.
O=[N+]([O-])c1ccccc1S(=O)(=O)NCC1CCC(CNCC2CCc3ccccc3C2)CC1 (configuration not stated),-5%,-3%,5%
N#Cc1nc(Nc2cc(Cl)cc(Cl)c2)nc(NC2CCCC2)n1,.,.,1.4µM*
O=C(C[C@@H]1C=Cc2ccccc2N1C(=O)c1ccccc1)c1ccccc1,1%,4%,.
O=C(NCCc1nc2ccccc2n1CCCOc1ccc2ccccc2c1)C1CCCCC1,.,.,10µM*
O=C(O)C[C@H](S)C(=O)O,-8%,3%,.
CC(=O)c1nnn(-c2nc(C#N)nc(N3CCOCC3)n2)c1C,.,.,-7%
COc1ccc(C(=O)NCc2ccc3c(c2)CCN3C(=O)c2ccc(C)cc2)cc1,-4%,0%,.
Cc1ccc(S(=O)(=O)/C=C\C#N)cc1,-3%,0%,.
CC(C)COC(=O)c1nnsc1NC(=O)Nc1ccccc1,16µM*,3%,12%
CCOC(=O)c1ccc(S(=O)(=O)NCC(c2ccc(N(C)C)cc2)c2c[nH]c3ccccc23)cc1 (configuration not stated),?,-4%,.
CCOC(=O)c1cc2c(=O)n3ccccc3nc2n(Cc2ccco2)c1=NC(=O)c1cccc(C)c1,-1%,-12%,.
CCC(C)NC(=O)CSc1ccc(Cl)cc1 (configuration not stated),-10%,-1%,.
N#Cc1nc(Nc2cc(F)cc(F)c2)nc(NC2CCCC2)n1,.,.,0.32µM*
COc1cc2nc(Nc3cccc(F)c3)nc(N)c2cc1OC,-4%,-28%,.
Cc1ccc(Cl)cc1NC(=O)Nc1nnc(N2CCCC(C)C2)s1 (configuration not stated),-13%,-7%,.
SMILES,Cruzain inh noDet,Cruzain inh Det,Papain counter
COc1cccc(OC)c1-c1nn2c(-c3n[nH]c4c3CCC4)nnc2s1,.,.,16µM*
Cc1nc2cc(-c3cccc(F)c3)nn2c(C)c1CCC(=O)Nc1ccccc1C(N)=O,-7%,1%,.
O=C(N[C@@H](Cc1ccccc1)C(=O)CCl)OCc1ccccc1,0.32µM*,0.16µM*,5µM*
COc1ccc(-c2cn3nc(SCC(=O)Nc4cccc(C)c4C)ccc3n2)cc1,10%,2%,.
Cc1ccc(-c2nnc(SCC(=O)n3c4c(c5ccccc53)CCCC4)o2)cc1,-18%,1%,.
CC(C)CS(=O)(=O)c1oc(-c2ccc(F)cc2)nc1S(=O)(=O)c1ccccc1,7%,-6%,.
CCn1nc(-c2ccccc2)nc2c(=O)n(C)c(=O)nc1-2,1.3µM*,2.2µM*,4%
COc1cc(-c2cc3n(C)c(C)c(CCC(=O)NC4CCC(C)CC4)c(=O)n3n2)cc(OC)c1OC (configuration not stated),23%,-1%,.
C=C1C[C@@]23C[C@@]1(O)CC[C@@H]2[C@]12C=C[C@@H](O)[C@](C)(C(=O)O1)[C@@H]2[C@@H]3C(=O)O,-6%,1%,.
